Measured values taken from PubChem BioAssay (EPA / NIEHS).
Calls of active or inactive are those of the source. How the source made its calls: active means hit-call score of the fitted dose curve at least 0.9, where 1 is the maximum; inactive means score below 0.9.

molecular target: X-box-binding protein 1 (Homo sapiens) (UniProt P17861); assay: ATG_Xbp1_CIS: Attagene CIS-FACTORIAL HepG2 Assay for human X-box Binding Protein 1 (XBP1) (AID 2282972); settings: HepG2 XBP1 cis-element reporter, Attagene multiplex; actives raise or lower the signal
Sequence (P17861 whole entry, looked up): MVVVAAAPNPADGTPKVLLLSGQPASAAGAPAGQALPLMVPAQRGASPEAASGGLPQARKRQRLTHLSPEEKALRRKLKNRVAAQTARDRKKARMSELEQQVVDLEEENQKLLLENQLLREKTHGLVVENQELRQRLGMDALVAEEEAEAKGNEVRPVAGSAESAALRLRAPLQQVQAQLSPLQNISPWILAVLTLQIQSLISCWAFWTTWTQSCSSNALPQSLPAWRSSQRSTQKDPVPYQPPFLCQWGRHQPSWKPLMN
Method: ATG_CIS is a cell-based, multiplexed-readout assay that uses HepG2, a human liver cell line, with measurements taken at 24 hours after chemical dosing in a 24-well plate.ATG_Xbp1_CIS is one of 52 assay component(s) measured or calculated from the ATG_CIS assay. It is designed to make measurements of mRNA induction, a form of inducible reporter, as detected with fluorescence intensity signals by Reverse transcription polymerase chain reaction (RT-PCR) and Capillary electrophoresis technology.Data from the assay component ATG_Xbp1_CIS was analyzed into 1 assay endpoint. This assay endpoint, ATG_Xbp1_CIS, was analyzed with bidirectional fitting relative to DMSO as the negative control and baseline of activity. Using a type of inducible reporter, measures of mRNA for gain or loss-of-signal activity can be used to understand the reporter gene at the transcription factor-level as they relate to the gene XBP1. Furthermore, this assay endpoint can be referred to as a primary readout, because this assay has produced multiple assay endpoints where this one serves a reporter gene function. To generalize the intended target to other relatable targets, this assay endpoint is annotated to the dna binding intended target family, where the subfamily is basic leucine zipper.
Human liver HepG2 cells are transiently transfected with multiple reporter transcription units (MRTUs) in 6-well plates using FuGene 6 reagent (Roche; 3 ml FuGene/1 mg DNA). The MRTU constructs are regulated by a cis-regulating element (promoter). […] A major difference between the CIS and TRANS system is that in CIS activities of endogenous TFs are measured, whereas the TRANS assay evaluates changes in activities of exogenous, chimeric NR-Gal4 proteins. […] At the end of 24 hour incubation, total RNA was isolated using TriZol reagent (Invitrogen). The isolated RNA is then reverse-transcribed using oligo(dT) primer and Mo-MLV reverse transcriptase (Invitrogen) with DNAse I (Ambion) treatment for 30 min. The one-tenth of the produced cDNA was amplified by PCR using Taq DNA polymerase (Invitrogen) and two reporter sequence-specific primers. The PCR products were fluorescently labeled by primer extension with 6-arboxyfluorescein (6-FAM) 5'-labeled reporter sequence-specific primer (2 min at 95 C, 20 s at 68 C and 10 min at 72 C) and these products were digested with 5U of HpaI (New England Biolabs) for 2h at 37 C. The fragments were purified using Qiaquick PCR columns (Qiagen), analyzed on an ABI 3130xL genetic analyzer (Applied Biosystems) with peak positions identified by using a set of X-rhodamine (ROX)-labeled MapMarker1000 molecular weight standards (BioVentures). The raw capillary electrophoresis data was processed using Attagraph software (Attagene).

SMILES	outcome	AC50
ClCCOCCOCCCl	inactive	
Cc1cccc(O)c1	inactive	
NC(=O)c1cnccn1	inactive	
CCC(C)C1CCCCC1=O (stereo not given)	inactive	
CC(=O)c1ccc2ccccc2c1	inactive	
CCNC(=S)NCC	inactive	
CC1=C(C=O)C(C)(C)CCC1	inactive	
CC=CC(=O)C1=C(C)C=CCC1(C)C	inactive	
FC(F)(F)c1ccc(Cl)c(Cl)c1	inactive	
CC(C)CCCC(C)(C)O	inactive	
CCCCCC1CCC(=O)O1 (stereo not given)	inactive	
CC(C)=CC(=O)O	inactive	
O=C(O)c1ccccc1O	inactive	
CCOC(=O)C=Cc1ccccc1	inactive	
COc1ccc(OC)cc1	inactive	
CC(C)(CO)CO	inactive	
CC/C(=C(\c1ccccc1)c1ccc(OCCN(C)C)cc1)c1ccccc1	inactive	
CC(=O)CCC(=O)O	inactive	
COc1cc(OC)c2ccc(=O)oc2c1	inactive	
CC(=O)CC(C)(C)C1CCCCC1	inactive	

SMILES	outcome	AC50
CC(=O)c1cccnc1	inactive	
C=C/C(C)=C/C/C=C(\C)CCC=C(C)C	inactive	
CCc1cccc(O)c1	inactive	
NC(N)=S	inactive	
C[C@H](CCC(=O)O)[C@H]1CC[C@H]2[C@@H]3CC[C@@H]4C[C@H](O)CC[C@]4(C)[C@H]3CC[C@]12C	inactive	
CCCOC(=O)CC	inactive	
C1CCCNCC1	inactive	
CCCCCCCCCCO[C@@H]1O[C@H](CO)[C@@H](O)[C@H](O)[C@H]1O	inactive	
CC(C)C(=O)c1ccccc1	inactive	
CCCCCCCC1CCCC1=O (stereo not given)	inactive	
COc1ccccc1NC(=O)CC(C)=O	inactive	
COC(=O)c1cccc(C(=O)OC)c1	inactive	
CC1=CCC(C(C)(C)O)CC1 (stereo not given)	inactive	
CC(=O)CCC=C(C)CCC=C(C)C	inactive	
CC(=O)Nc1cc(S(=O)(=O)O)cc2cc(S(=O)(=O)O)c(N=Nc3ccccc3)c(O)c12	inactive	
CCC(C)(C)c1cc(O)c(C(C)(C)CC)cc1O		5.91 µM (active)
CCCCCC(=O)O[C@]1(C(C)=O)CC[C@H]2[C@@H]3CCC4=CC(=O)CC[C@]4(C)[C@H]3CC[C@@]21C	inactive	
CC(C)Cc1ccccc1	inactive	
c1coc(CNc2ncnc3nc[nH]c23)c1	inactive	
CCCCCCOc1ccc(O)cc1	inactive	
